# Experimental data as given in the supplement of paper PMC12669797.
# Where a name gives a salt, the structure may show the parent alone. ± gives the standard deviation of the averaged measurements.
# Tested on: ES2
# Experiment: cell viability relative to DMSO control (MTS) (fraction of DMSO control); higher = more viable cells / less growth inhibition
# Details: 10 µM; 48 h
# Summary of the method: (§1)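 TOV-21G and ES2 clear cell carcinoma cells were plated in 96-well plates at 5000 cells per well, grown for 24 h, and then exposed to a 367-compound […] library at a final concentration of 10 µM, with vehicle alone in control wells. An MTS assay (CellTiter 96 AQueous One Solution) was read 48 h later according to the manufacturer's protocol. Viability is reported as a fraction of the vehicle control.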
row,SMILES,cell viability
1,COc1ccc(Cl)cc1C(=O)NCCc1ccc(S(=O)(=O)NC(=O)NC2CCCCC2)cc1 [Glibenclamide],0.829
2,O=[N+]([O-])c1ccc(-c2nc(-c3ccc(F)cc3)c(-c3ccncc3)[nH]2)cc1,0.835
3,Nc1cccc2c1CN(C1CCC(=O)NC1=O)C2=O (configuration not stated) [lenalidomide],0.928
4,COC(=O)CNC(=O)C(=O)OC [Dimethyloxalylglycine],1.23
5,CNC(=O)c1cc(Oc2ccc(NC(=O)Nc3ccc(Cl)c(C(F)(F)F)c3)cc2)ccn1 [sorafenib],0.402
6,Clc1ccccc1CNCC1CCC(CNCc2ccccc2Cl)CC1 (configuration not stated),0.789
7,Nc1[nH]nc2nnc(-c3c(-c4ccccc4)nn4ccccc34)cc12 [ERK inhibitor II],0.847
8,CC(C)(C)c1cc(O)ccc1O [t-Butylhydroquinone (BHQ)],0.939
9,C=CCNC1=C2C[C@@H](C)C[C@H](OC)[C@H](O)[C@@H](C)/C=C(\C)[C@H](OC(N)=O)[C@@H](OC)/C=C\C=C(/C)C(=O)NC(=CC1=O)C2=O,0.541
10,Oc1c2ccccc2c2c3c(cccc13)N=N2,0.721 ± 0.32
11,CC(C)n1nc(-c2cc3cc(O)ccc3[nH]2)c2c(N)ncnc21 [Torkinib],0.417
12,CN(C)CC[C@H](CSc1ccccc1)Nc1ccc(S(=O)(=O)NC(=O)c2ccc(N3CCN(Cc4ccccc4-c4ccc(Cl)cc4)CC3)cc2)cc1[N+](=O)[O-],0.713
13,CO[C@H]1C[C@@H]2CC[C@@H](C)[C@@](O)(O2)C(=O)C(=O)N2CCCC[C@H]2C(=O)O[C@H]([C@H](C)C[C@@H]2CC[C@@H](OC(=O)C(C)(CO)CO)[C@H](OC)C2)CC(=O)[C@H](C)/C=C(\C)[C@@H](O)[C@@H](OC)C(=O)[C@H](C)C[C@H](C)/C=C/C=C/C=C/1C [temsirolimus],0.824
14,CCCOc1ccccc1-c1nc2[nH]nnc2c(=O)[nH]1 [Zaprinast],0.909
15,C[C@]1(O)C[C@@H](c2nc(-c3ccc4ccc(-c5ccccc5)nc4c3)c3c(N)nccn32)C1,0.62
16,CCOC(=O)C1=C(N)Oc2ccc(Br)cc2C1C(C#N)C(=O)OCC (configuration not stated),1.04
17,"COc1cccc2c1C(=O)c1c(O)c3c(c(O)c1C2=O)C[C@@](O)(C(C)=O)C[C@@H]3O[C@H]1C[C@H](N)[C@H](O)[C@H](C)O1 [Daunorubicin, HCl]",0.435
18,O=C(Nc1cccc(NC(=O)c2cccc(O)c2O)c1)c1cccc(O)c1O,0.614

row,SMILES,cell viability
1,CNC(=O)c1ccc(N2C(=S)N(c3ccc(C#N)c(C(F)(F)F)c3)C(=O)C2(C)C)cc1F,1.14
2,CN(Cc1cnc2nc(N)nc(N)c2n1)c1ccc(C(=O)N[C@@H](CCC(=O)O)C(=O)O)cc1 [Methotrexate],1.16
3,CCCCCCCCCCC1=C(C)C(=O)C(OC)=C(OC)C1=O [Decylubiquinone],1.02
4,CC(Cc1ccc(O)c(O)c1)C(C)Cc1ccc(O)c(O)c1 (configuration not stated) [Nordihydroguaiaretic acid (NDGA)],1
5,C[C@H](NC(=O)/C(C#N)=C/c1cccc(Br)n1)c1ccccc1,0.347
6,Cc1cnc(-c2cnc(NCCNc3ccc(C#N)cn3)nc2-c2ccc(Cl)cc2Cl)[nH]1,1.05
7,Cc1c2oc3c(C)ccc(C(=O)N[C@@H]4C(=O)N[C@H](C(C)C)C(=O)N5CCC[C@H]5C(=O)N(C)CC(=O)N(C)[C@@H](C(C)C)C(=O)O[C@@H]4C)c3nc-2c(C(=O)N[C@@H]2C(=O)N[C@H](C(C)C)C(=O)N3CCC[C@H]3C(=O)N(C)CC(=O)N(C)[C@@H](C(C)C)C(=O)O[C@@H]2C)c(N)c1=O [Actinomycin D],0.584
8,C[C@@H](Oc1cc(-c2cnn(C3CCNCC3)c2)cnc1N)c1c(Cl)ccc(F)c1Cl [crizotinib],0.34
9,COc1ccc(Cn2ccc3ccc(C(=O)NO)cc32)cc1,0.928
10,O=Cc1ccc(N2CCOCC2)cc1O,1.07
11,NC(=O)c1ccccc1 [Benzamide],0.902
12,N#C/C(=C\c1ccc(O)c(O)c1)C(=O)NCc1ccccc1,0.891 ± 0.39
13,O=C(CCCCCN1C(=O)c2cccc3cccc(c23)C1=O)NO [Scriptaid],0.311
14,Cc1ccc(-c2cn3c4c(sc3n2)CCCC4)cc1 [Pifithrin-a (cyclic)],1.03
15,CNCc1ccc(-c2[nH]c3cc(F)cc4c3c2CCNC4=O)cc1,0.686
16,CCOc1nc(NC(=O)Cc2cc(OC)ccc2OC)cc(N)c1C#N [JNK inhibitor VIII],1.09
17,COc1cc2nc(N3CCCN(C)CC3)nc(NC3CCN(Cc4ccccc4)CC3)c2cc1OC,0.42
18,CC(C)C(C(=O)O)N1C(=O)C(=Cc2ccc(Br)cc2)SC1=S (configuration not stated),1.11

# Tested on: TOV-21G
# Experiment: as above
# Details: 10 µM; 48 h
# Summary of the method: as §1
row,SMILES,cell viability
1,COc1ccc(Cl)cc1C(=O)NCCc1ccc(S(=O)(=O)NC(=O)NC2CCCCC2)cc1 [Glibenclamide],0.958
2,O=[N+]([O-])c1ccc(-c2nc(-c3ccc(F)cc3)c(-c3ccncc3)[nH]2)cc1,0.976
3,Nc1cccc2c1CN(C1CCC(=O)NC1=O)C2=O (configuration not stated) [lenalidomide],0.954
4,COC(=O)CNC(=O)C(=O)OC [Dimethyloxalylglycine],0.917
5,CNC(=O)c1cc(Oc2ccc(NC(=O)Nc3ccc(Cl)c(C(F)(F)F)c3)cc2)ccn1 [sorafenib],0.604
6,Clc1ccccc1CNCC1CCC(CNCc2ccccc2Cl)CC1 (configuration not stated),1.03
7,Nc1[nH]nc2nnc(-c3c(-c4ccccc4)nn4ccccc34)cc12 [ERK inhibitor II],0.734
8,CC(C)(C)c1cc(O)ccc1O [t-Butylhydroquinone (BHQ)],1.11
9,C=CCNC1=C2C[C@@H](C)C[C@H](OC)[C@H](O)[C@@H](C)/C=C(\C)[C@H](OC(N)=O)[C@@H](OC)/C=C\C=C(/C)C(=O)NC(=CC1=O)C2=O,0.575
10,Oc1c2ccccc2c2c3c(cccc13)N=N2,0.65 ± 0.023
11,CC(C)n1nc(-c2cc3cc(O)ccc3[nH]2)c2c(N)ncnc21 [Torkinib],0.38
12,CN(C)CC[C@H](CSc1ccccc1)Nc1ccc(S(=O)(=O)NC(=O)c2ccc(N3CCN(Cc4ccccc4-c4ccc(Cl)cc4)CC3)cc2)cc1[N+](=O)[O-],0.358
13,CO[C@H]1C[C@@H]2CC[C@@H](C)[C@@](O)(O2)C(=O)C(=O)N2CCCC[C@H]2C(=O)O[C@H]([C@H](C)C[C@@H]2CC[C@@H](OC(=O)C(C)(CO)CO)[C@H](OC)C2)CC(=O)[C@H](C)/C=C(\C)[C@@H](O)[C@@H](OC)C(=O)[C@H](C)C[C@H](C)/C=C/C=C/C=C/1C [temsirolimus],0.516
14,CCCOc1ccccc1-c1nc2[nH]nnc2c(=O)[nH]1 [Zaprinast],1.03
15,C[C@]1(O)C[C@@H](c2nc(-c3ccc4ccc(-c5ccccc5)nc4c3)c3c(N)nccn32)C1,0.875
16,CCOC(=O)C1=C(N)Oc2ccc(Br)cc2C1C(C#N)C(=O)OCC (configuration not stated),0.998
17,"COc1cccc2c1C(=O)c1c(O)c3c(c(O)c1C2=O)C[C@@](O)(C(C)=O)C[C@@H]3O[C@H]1C[C@H](N)[C@H](O)[C@H](C)O1 [Daunorubicin, HCl]",0.527
18,O=C(Nc1cccc(NC(=O)c2cccc(O)c2O)c1)c1cccc(O)c1O,0.302

row,SMILES,cell viability
1,CNC(=O)c1ccc(N2C(=S)N(c3ccc(C#N)c(C(F)(F)F)c3)C(=O)C2(C)C)cc1F,1.18
2,CN(Cc1cnc2nc(N)nc(N)c2n1)c1ccc(C(=O)N[C@@H](CCC(=O)O)C(=O)O)cc1 [Methotrexate],0.872
3,CCCCCCCCCCC1=C(C)C(=O)C(OC)=C(OC)C1=O [Decylubiquinone],0.981
4,CC(Cc1ccc(O)c(O)c1)C(C)Cc1ccc(O)c(O)c1 (configuration not stated) [Nordihydroguaiaretic acid (NDGA)],0.865
5,C[C@H](NC(=O)/C(C#N)=C/c1cccc(Br)n1)c1ccccc1,0.392
6,Cc1cnc(-c2cnc(NCCNc3ccc(C#N)cn3)nc2-c2ccc(Cl)cc2Cl)[nH]1,0.888
7,Cc1c2oc3c(C)ccc(C(=O)N[C@@H]4C(=O)N[C@H](C(C)C)C(=O)N5CCC[C@H]5C(=O)N(C)CC(=O)N(C)[C@@H](C(C)C)C(=O)O[C@@H]4C)c3nc-2c(C(=O)N[C@@H]2C(=O)N[C@H](C(C)C)C(=O)N3CCC[C@H]3C(=O)N(C)CC(=O)N(C)[C@@H](C(C)C)C(=O)O[C@@H]2C)c(N)c1=O [Actinomycin D],0.456
8,C[C@@H](Oc1cc(-c2cnn(C3CCNCC3)c2)cnc1N)c1c(Cl)ccc(F)c1Cl [crizotinib],0.333
9,COc1ccc(Cn2ccc3ccc(C(=O)NO)cc32)cc1,0.919
10,O=Cc1ccc(N2CCOCC2)cc1O,0.993
11,NC(=O)c1ccccc1 [Benzamide],0.989
12,N#C/C(=C\c1ccc(O)c(O)c1)C(=O)NCc1ccccc1,1 ± 0.013
13,O=C(CCCCCN1C(=O)c2cccc3cccc(c23)C1=O)NO [Scriptaid],0.367
14,Cc1ccc(-c2cn3c4c(sc3n2)CCCC4)cc1 [Pifithrin-a (cyclic)],1.11
15,CNCc1ccc(-c2[nH]c3cc(F)cc4c3c2CCNC4=O)cc1,0.746
16,CCOc1nc(NC(=O)Cc2cc(OC)ccc2OC)cc(N)c1C#N [JNK inhibitor VIII],1.12
17,COc1cc2nc(N3CCCN(C)CC3)nc(NC3CCN(Cc4ccccc4)CC3)c2cc1OC,0.454
18,CC(C)C(C(=O)O)N1C(=O)C(=Cc2ccc(Br)cc2)SC1=S (configuration not stated),1.16
